PriA SSB inh – inhibitors of Klebsiella pneumoniae PriA binding to SSB C-terminal tail; inhibition, % at 33 µM; AlphaScreen SSBct-PriA binding, biotinylated peptide; hit rate 0.6% among 430,000; in the data active = inhibition mostly above about 37%, no sharp cut-off; inactive = mostly below about 20%
RN4220 kill – kills Staphylococcus aureus RN4220 | hit rate 0.33% among 330,000 | inhibition, % (no concentration beside the values) | S. aureus RN4220 growth, OD600, 16 h; in the data active = inhibition above about 85%
Sa ugtP lethal – kills S. aureus RN4220 lacking UgtP; S. aureus RN4220 ugtP deletion, OD600 growth, 16 h; growth inhibition, % (test concentration not listed); hit rate 0.54% among 330,000; AID 1259309; in the data active = growth inhibition above about 68%
Each line names hits and unclear results; the compound was inactive in the other large screens; ! = repeats disagree. Most compounds without a hit are left out; they make up all but 1% or so of the library.

Cc1nn(-c2ccccc2)nc1C(=O)Nc1nnc(C(F)(F)F)s1	Sa ugtP lethal 86.3
CCOc1ccc(-n2nnc(C(=O)NCc3ccco3)c2COC)cc1	none (no result: RN4220 kill, Sa ugtP lethal)
Brc1ccc2nc(N3CCC(Cc4ccccc4)CC3)nc(-c3ccccc3)c2c1	none (no result: RN4220 kill, Sa ugtP lethal)
NCCCCc1ccc2ccc3cccc4ccc1c2c34	RN4220 kill 100.5, Sa ugtP lethal 100.1
CCOc1ccc(-n2nnc(C(=O)OCc3cccc(Cl)c3)c2C)cc1	none (no result: RN4220 kill, Sa ugtP lethal)
Cc1ccc(OCc2nc(C#N)c(N3CCC(C(N)=O)CC3)o2)cc1	PriA SSB inh 56.3 (no result: RN4220 kill, Sa ugtP lethal)
O=C1/C(=C\c2cccc(O)c2O)SC(=S)N1Cc1ccccc1	none (no result: RN4220 kill, Sa ugtP lethal)
CCC(C#N)(OC)c1ccccc1 (stereo not drawn)	none (no result: RN4220 kill, Sa ugtP lethal)
Cc1nc2sccn2c(=O)c1NC(=O)CSCc1ccccc1	none (no result: RN4220 kill, Sa ugtP lethal)
O=C(Nc1ccc2c(c1)CN(C(=O)c1cccs1)CC2)c1ccccc1Cl	none (no result: RN4220 kill, Sa ugtP lethal)
O=C(CCNS(=O)(=O)c1cccc(Cl)c1)NCc1ccccc1-c1ccsc1	none (no result: RN4220 kill, Sa ugtP lethal)
Cc1nnsc1C(=O)N(Cc1ccccn1)c1nc2ccc(F)cc2s1	none (no result: RN4220 kill, Sa ugtP lethal)
O=C(/C=C/c1ccccc1O)c1ccco1	none
C=C1C[C@H]2[C@@H]3CCc4cc(OC)ccc4[C@H]3CC[C@]12C	none (no result: RN4220 kill, Sa ugtP lethal)
O=C(NCc1cccs1)c1n[nH]nc1Nc1cccc(F)c1	none (no result: RN4220 kill, Sa ugtP lethal)
O=C1/C(=C\c2cc([N+](=O)[O-])ccc2O)SC(=S)N1Cc1ccc(Cl)cc1	RN4220 kill 88
CCOc1ccc2c(c1)C(=O)c1cc(OCC(=O)O)ccc1-2	none
CSc1nc2ccc3nc(N)sc3c2s1	none (no result: RN4220 kill, Sa ugtP lethal)
CCC(C)NC(=O)Nc1ccc(Br)cc1 (stereo not drawn)	none
COCc1cc(CN2CCCC2)c(O)c2ncccc12	none
COc1ccc(Cl)cc1C(=O)NCCn1c(C)cc2ccccc21	none (no result: RN4220 kill, Sa ugtP lethal)
COC(=O)CCCSc1nccn1-c1ccccc1	none
Cc1ccc(-n2ncc3c(=O)[nH]c(SCC(=O)N4CCC(C)CC4)nc32)cc1C	PriA SSB inh 86.1 (no result: RN4220 kill, Sa ugtP lethal)
O=C(c1ccsc1)N1CCN(c2nccn3nc4c(c23)CCCC4)CC1	none (no result: RN4220 kill, Sa ugtP lethal)
N#Cc1nc(Cc2cccc3ccccc23)oc1N1CCOCC1	none
COc1ccc(Nc2cccccc2=O)cc1	none
C=CCN(CC=C)S(=O)(=O)c1ccc(C(=O)Nc2nc3cc4c(cc3s2)OCO4)cc1	none (no result: RN4220 kill, Sa ugtP lethal)
COc1ccc(-c2nc(C#N)c(N3CCOCC3)o2)cc1	PriA SSB inh 54.2 (no result: RN4220 kill, Sa ugtP lethal)
O=S(=O)(c1ccc(F)c(Cl)c1)N1CCN(c2ccccc2F)CC1	none (no result: RN4220 kill, Sa ugtP lethal)
CC(=NNC(=O)c1ccc(Cl)cc1)c1ccccn1	PriA SSB inh 45 (no result: RN4220 kill, Sa ugtP lethal)
O=C(Nc1cc(C(F)(F)F)ccc1N1CCOCC1)c1ccc(F)cc1	none
CSC[C@@](C)(O)CNC(=O)c1csc(-c2ccccc2)n1	none (no result: RN4220 kill, Sa ugtP lethal)
O=C(CCn1ccc(=O)[nH]c1=O)N1CC(c2nc(-c3cnccn3)no2)C1	none (no result: RN4220 kill, Sa ugtP lethal)
CCn1ccc(C(=O)N2CCCCC2)n1	none (no result: RN4220 kill, Sa ugtP lethal)
Cc1cccn2c(=O)c(/C=N\O)c(NCCO)nc12	none (no result: RN4220 kill, Sa ugtP lethal)
Cc1cc(C)n(C(=N)NC(=O)c2ccc([N+](=O)[O-])cc2)n1	none (no result: RN4220 kill, Sa ugtP lethal)
COc1ccc(OCC2c3cc(OC)c(OC)cc3CCN2C(=O)c2ccc(-c3ccccc3)cc2)cc1 (stereo not drawn)	none (no result: RN4220 kill, Sa ugtP lethal)
O=C(Nc1nnc(C(F)(F)F)s1)c1ccc(Br)s1	Sa ugtP lethal 80.6
Cc1onc(-c2ccccc2Cl)c1C(=O)Nc1nnc(-c2cc(Cl)sc2Cl)o1	none (no result: RN4220 kill, Sa ugtP lethal)
O=C1c2cccc3cccc(c23)C(=O)N1CC1CCN(CC(O)COc2ccc3ccccc3c2)CC1 (stereo not drawn)	PriA SSB inh 45.0
CCCCCCCCC(=O)NN=Cc1ccccn1	none
CCn1c(-c2ccccc2)c(C(=O)CCl)c2ccccc21	RN4220 kill 97.3, Sa ugtP lethal 99.4
CNC(=O)C1Cc2ccccc2N1C(=O)Nc1c(F)cccc1F (stereo not drawn)	none (no result: RN4220 kill, Sa ugtP lethal)
CC(=NNC(=O)c1ccc(Cl)c(Cl)c1)c1ccccn1	none
O=C(Nc1nc(CCC(=O)N2CCc3ccccc3C2)cs1)c1ccc(=O)[nH]c1	none (no result: RN4220 kill, Sa ugtP lethal)
CCOC(=O)c1cnc(-n2nc(C)cc2C)[nH]c1=O	none
O=C(O)c1ccc(C2CCCC2)cn1	PriA SSB inh 100.3 (no result: RN4220 kill, Sa ugtP lethal)
CC(C)(C)c1cc(NCCCN2CCOCC2)n2ncc(-c3ccc(Cl)cc3)c2n1	none (no result: RN4220 kill, Sa ugtP lethal)
CCCN1CCCc2cc(CCNC(=O)c3cccc(C)c3)ccc21	PriA SSB inh 59 (no result: RN4220 kill, Sa ugtP lethal)
CCCCOc1ccc2c(c1)C(=O)c1cc(O)ccc1-2	Sa ugtP lethal 92.2
O=C(NNC(=S)NC1CCCCC1)c1sc2ccccc2c1Cl	none
N#Cc1c(N=Cc2cccs2)sc2c1CCCC2	PriA SSB inh 38 (no result: RN4220 kill, Sa ugtP lethal)
O=C(O)c1cc(-c2ccc(/C=C3/SC(=S)N(Cc4ccccc4)C3=O)o2)ccc1Cl	RN4220 kill 97, Sa ugtP lethal 101
N#Cc1nc(COc2ccc(F)cc2)oc1N1CCCC1	none
CC(=NNc1ncc(Cl)cc1Cl)c1ccccn1	PriA SSB inh 47
COc1nn(C)cc1C(=O)NCCc1c[nH]c2ccccc12	none (no result: RN4220 kill, Sa ugtP lethal)
O=C(NCc1nc(-c2ccc(C(F)(F)F)cc2)no1)Nc1ccc(F)cc1F	none
S=C(NN=Cc1ccccc1Cl)Nc1cccc(Cl)c1Cl	Sa ugtP lethal 98.7 (no result: PriA SSB inh)
O=C(Nc1nnc(C2CC2)o1)c1ccc(S(=O)(=O)N2CCCc3ccccc32)cc1	RN4220 kill 89, Sa ugtP lethal 94
CC(=O)Nc1cccc(NC(=S)Nc2cccc3ccccc23)c1	none
O=C(NC[C@@H](c1ccsc1)N1CCOCC1)C1CC1	none (no result: RN4220 kill, Sa ugtP lethal)
O=[N+]([O-])c1ccc(Nc2ccccc2Cl)c2nonc12	PriA SSB inh 58.5 (no result: RN4220 kill, Sa ugtP lethal)
COc1ccc(S(=O)(=O)NCCCn2nc(-c3cccs3)ccc2=O)cc1OC	none (no result: RN4220 kill, Sa ugtP lethal)
COc1ccc(S(=O)(=O)NCc2ccco2)cc1C(=O)N1CCCCC1	none
N#Cc1nc(-c2ccco2)oc1N1CCc2ccccc2C1	PriA SSB inh 43.2
CC[n+]1ccccc1/C=C1\Sc2ccc(C)cc2N1C	Sa ugtP lethal 100.5
CC(C)(C)c1cc(NCCCn2ccnc2)n2ncc(-c3ccccc3)c2n1	Sa ugtP lethal 85
C=C1CC2C3CCc4cc(OC)ccc4C3CC[C@]12C (stereo partly drawn)	Sa ugtP lethal 89 (no result: PriA SSB inh)
COc1cccc(N([C@@H]2C=CS(=O)(=O)C2)S(=O)(=O)c2ccc(C)cc2)c1	none (no result: RN4220 kill, Sa ugtP lethal)
CC1CCCC(=NNc2ccc([N+](=O)[O-])cc2[N+](=O)[O-])C1 (stereo not drawn)	PriA SSB inh 57.8
Cc1[nH]n(C(N)=S)c(=O)c1N=Nc1cccc(C(F)(F)F)c1	none
COCc1nnc(NC(=O)c2ccc(S(=O)(=O)N3CCCc4ccccc43)cc2)o1	none
CC(NC(=O)Nc1nnc(C(F)(F)F)s1)(C(F)(F)F)C(F)(F)F	Sa ugtP lethal 83.2
COc1ccc(C(C)=NNC(=S)NCc2ccco2)cc1	none
COc1cccc(OCC(O)CN2CCC(CN3C(=O)c4cccc5cccc(c45)C3=O)CC2)c1 (stereo not drawn)	none
Cc1ccc2c(=O)c(C(=O)c3cccc(Cl)c3)cn(CC(=O)NC[C@H]3CCCO3)c2n1	none (no result: RN4220 kill, Sa ugtP lethal)
c1csc(-c2nc3ccccn3c2NC2CCCCC2)c1	none
